39 molecules from article PMC9911399, “Two distinct binding modes provide the RNA-binding protein RbFox with extraordinary sequence specificity” can be followed below.

Substitutions are numbered along the chain they refer to; changes in the protein carry UniProt numbers. In all, about 16,000 sequences were measured (“ka relative to ugcaugu”: median about 0.0091, highest 2% from about 0.032 on). Only a selection was taken, and the highest values are over-represented in it overall.

T1: RBFOX1 RRM (Homo sapiens, UniProt Q9NWB1 109-208)
T1 sequence: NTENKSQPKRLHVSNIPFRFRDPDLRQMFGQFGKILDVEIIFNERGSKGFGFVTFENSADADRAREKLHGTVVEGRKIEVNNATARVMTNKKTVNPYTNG

B1: UUUCUCU (DNA:RNA)
RNA: GGGAGACCGGAAUUCAGAUUGUCCUUUCUCUUUAAAUCCCGUCGUAGCCACCA
DNA 1: CAATCTGAATTCCGGTCTCCC
DNA 2: TGGTGGCTACGACGGGATT
B2: CAUGAAC (DNA:RNA)
RNA: B1 RNA with U25C, U26A, C28G, U29A, C30A, U31C
DNA 1: CAATCTGAATTCCGGTCTCCC
DNA 2: TGGTGGCTACGACGGGATT
B3: CGAUGUC (DNA:RNA)
RNA: GGGAGACCGGAAUUCAGAUUGUCCCGAUGUCUUAAAUCCCGUCGUAGCCACCA
DNA 1: CAATCTGAATTCCGGTCTCCC
DNA 2: TGGTGGCTACGACGGGATT
B4: CGUGGUC (DNA:RNA)
RNA: B3 RNA with A27U, U28G
DNA 1: CAATCTGAATTCCGGTCTCCC
DNA 2: TGGTGGCTACGACGGGATT
B5: UCUGCGG (DNA:RNA)
RNA: B1 RNA with U26C, C28G, U29C, C30G, U31G
DNA 1: CAATCTGAATTCCGGTCTCCC
DNA 2: TGGTGGCTACGACGGGATT
B6: AAAACGU (DNA:RNA)
RNA: B3 RNA with C25A, G26A, U28A, G29C, U30G, C31U
DNA 1: CAATCTGAATTCCGGTCTCCC
DNA 2: TGGTGGCTACGACGGGATT
B7: AGUCCGC (DNA:RNA)
RNA: B3 RNA with C25A, A27U, U28C, G29C, U30G
DNA 1: CAATCTGAATTCCGGTCTCCC
DNA 2: TGGTGGCTACGACGGGATT
B8: GAGAAUG (DNA:RNA)
RNA: B3 RNA with C25G, G26A, A27G, U28A, G29A, C31G
DNA 1: CAATCTGAATTCCGGTCTCCC
DNA 2: TGGTGGCTACGACGGGATT
B9: GAGAUUG (DNA:RNA)
RNA: B3 RNA with C25G, G26A, A27G, U28A, G29U, C31G
DNA 1: CAATCTGAATTCCGGTCTCCC
DNA 2: TGGTGGCTACGACGGGATT
B10: GGAAAUG (DNA:RNA)
RNA: B3 RNA with C25G, U28A, G29A, C31G
DNA 1: CAATCTGAATTCCGGTCTCCC
DNA 2: TGGTGGCTACGACGGGATT
B11: GCGAAUC (DNA:RNA)
RNA: B3 RNA with C25G, G26C, A27G, U28A, G29A
DNA 1: CAATCTGAATTCCGGTCTCCC
DNA 2: TGGTGGCTACGACGGGATT
B12: GUGAAUG (DNA:RNA)
RNA: B3 RNA with C25G, G26U, A27G, U28A, G29A, C31G
DNA 1: CAATCTGAATTCCGGTCTCCC
DNA 2: TGGTGGCTACGACGGGATT
B13: GGGAAUG (DNA:RNA)
RNA: B3 RNA with C25G, A27G, U28A, G29A, C31G
DNA 1: CAATCTGAATTCCGGTCTCCC
DNA 2: TGGTGGCTACGACGGGATT
B14: GCGCGAA (DNA:RNA)
RNA: B3 RNA with C25G, G26C, A27G, U28C, U30A, C31A
DNA 1: CAATCTGAATTCCGGTCTCCC
DNA 2: TGGTGGCTACGACGGGATT
B15: GUGAAUC (DNA:RNA)
RNA: B3 RNA with C25G, G26U, A27G, U28A, G29A
DNA 1: CAATCTGAATTCCGGTCTCCC
DNA 2: TGGTGGCTACGACGGGATT
B16: GCGAAUG (DNA:RNA)
RNA: B3 RNA with C25G, G26C, A27G, U28A, G29A, C31G
DNA 1: CAATCTGAATTCCGGTCTCCC
DNA 2: TGGTGGCTACGACGGGATT
B17: GUGACCG (DNA:RNA)
RNA: B1 RNA with U25G, U27G, C28A, U29C, U31G
DNA 1: CAATCTGAATTCCGGTCTCCC
DNA 2: TGGTGGCTACGACGGGATT
B18: GAGACCG (DNA:RNA)
RNA: B1 RNA with U25G, U26A, U27G, C28A, U29C, U31G
DNA 1: CAATCTGAATTCCGGTCTCCC
DNA 2: TGGTGGCTACGACGGGATT
B19: GUUAAUG (DNA:RNA)
RNA: B1 RNA with U25G, C28A, U29A, C30U, U31G
DNA 1: CAATCTGAATTCCGGTCTCCC
DNA 2: TGGTGGCTACGACGGGATT
B20: UGACAAG (DNA:RNA)
RNA: B3 RNA with C25U, U28C, G29A, U30A, C31G
DNA 1: CAATCTGAATTCCGGTCTCCC
DNA 2: TGGTGGCTACGACGGGATT
B21: ACGCUGG (DNA:RNA)
RNA: B1 RNA with U25A, U26C, U27G, C30G, U31G
DNA 1: CAATCTGAATTCCGGTCTCCC
DNA 2: TGGTGGCTACGACGGGATT
B22: UGGCAAU (DNA:RNA)
RNA: B1 RNA with U26G, U27G, U29A, C30A
DNA 1: CAATCTGAATTCCGGTCTCCC
DNA 2: TGGTGGCTACGACGGGATT
B23: CACCCCG (DNA:RNA)
RNA: B1 RNA with U25C, U26A, U27C, U29C, U31G
DNA 1: CAATCTGAATTCCGGTCTCCC
DNA 2: TGGTGGCTACGACGGGATT
B24: CUUGCCC (DNA:RNA)
RNA: B1 RNA with U25C, C28G, U29C, U31C
DNA 1: CAATCTGAATTCCGGTCTCCC
DNA 2: TGGTGGCTACGACGGGATT
B25: CAAUCGU (DNA:RNA)
RNA: B3 RNA with G26A, G29C, U30G, C31U
DNA 1: CAATCTGAATTCCGGTCTCCC
DNA 2: TGGTGGCTACGACGGGATT
B26: ACUUACA (DNA:RNA)
RNA: B1 RNA with U25A, U26C, C28U, U29A, U31A
DNA 1: CAATCTGAATTCCGGTCTCCC
DNA 2: TGGTGGCTACGACGGGATT
B27: CACUUGG (DNA:RNA)
RNA: B3 RNA with G26A, A27C, G29U, U30G, C31G
DNA 1: CAATCTGAATTCCGGTCTCCC
DNA 2: TGGTGGCTACGACGGGATT
B28: CGUAAUG (DNA:RNA)
RNA: B3 RNA with A27U, U28A, G29A, C31G
DNA 1: CAATCTGAATTCCGGTCTCCC
DNA 2: TGGTGGCTACGACGGGATT
B29: GUAAAUG (DNA:RNA)
RNA: B3 RNA with C25G, G26U, U28A, G29A, C31G
DNA 1: CAATCTGAATTCCGGTCTCCC
DNA 2: TGGTGGCTACGACGGGATT
B30: AGGAAUG (DNA:RNA)
RNA: B3 RNA with C25A, A27G, U28A, G29A, C31G
DNA 1: CAATCTGAATTCCGGTCTCCC
DNA 2: TGGTGGCTACGACGGGATT
B31: UCGAAUG (DNA:RNA)
RNA: B3 RNA with C25U, G26C, A27G, U28A, G29A, C31G
DNA 1: CAATCTGAATTCCGGTCTCCC
DNA 2: TGGTGGCTACGACGGGATT
B32: UCGAAUC (DNA:RNA)
RNA: B3 RNA with C25U, G26C, A27G, U28A, G29A
DNA 1: CAATCTGAATTCCGGTCTCCC
DNA 2: TGGTGGCTACGACGGGATT
B33: UCGAUUG (DNA:RNA)
RNA: B1 RNA with U26C, U27G, C28A, C30U, U31G
DNA 1: CAATCTGAATTCCGGTCTCCC
DNA 2: TGGTGGCTACGACGGGATT
B34: CGGAAUG (DNA:RNA)
RNA: B3 RNA with A27G, U28A, G29A, C31G
DNA 1: CAATCTGAATTCCGGTCTCCC
DNA 2: TGGTGGCTACGACGGGATT
B35: CGUCCGU (DNA:RNA)
RNA: B1 RNA with U25C, U26G, U29C, C30G
DNA 1: CAATCTGAATTCCGGTCTCCC
DNA 2: TGGTGGCTACGACGGGATT
B36: GGAAUGU (DNA:RNA)
RNA: B3 RNA with C25G, U28A, G29U, U30G, C31U
DNA 1: CAATCTGAATTCCGGTCTCCC
DNA 2: TGGTGGCTACGACGGGATT
B37: AGGAAUC (DNA:RNA)
RNA: B3 RNA with C25A, A27G, U28A, G29A
DNA 1: CAATCTGAATTCCGGTCTCCC
DNA 2: TGGTGGCTACGACGGGATT
B38: GUAAUGU (DNA:RNA)
RNA: B1 RNA with U25G, U27A, C28A, C30G
DNA 1: CAATCTGAATTCCGGTCTCCC
DNA 2: TGGTGGCTACGACGGGATT
B39: AGGAUUG (DNA:RNA)
RNA: B3 RNA with C25A, A27G, U28A, G29U, C31G
DNA 1: CAATCTGAATTCCGGTCTCCC
DNA 2: TGGTGGCTACGACGGGATT

The target in this assay is T1, RBFOX1 RRM. Put plainly: EMSA; HiTS-Eq, 1 nM pool, 10 min; buffer printed only for the single-RNA assays: 10 mM Tris pH 7.5, 150 mM NaCl, 3.4 mM EDTA, 0.001% NP-40, 30 C. The settings on record: tags: His6 N-terminal (pET28a); label: 5' 32P. In short, it runs like this:
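Purified RbFox RRM, wild type or mutant, was incubated for 10 min in 50 µL with 1 nM of a 5′-radiolabelled RNA pool carrying 7 randomized nucleotides, whose flanks were annealed to DNA oligonucleotides, over a series of increasing protein concentrations. Unbound RNA was resolved on 8% native PAGE, cut out, reverse-transcribed, barcoded by PCR and sequenced on an Illumina HiSeq 2500. Relative association constants were derived from changes in read counts for each RNA species versus the control reaction and normalised to the cognate motif.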
As for B1, the binding signal is 0.0126 KA relative to UGCAUGU.
On to B2, for which the binding signal is 0.00509 KA relative to UGCAUGU.
The value for B3 was 0.0174 KA relative to UGCAUGU; that for B4 was 0.017 KA relative to UGCAUGU; that for B5 was 0.0178 KA relative to UGCAUGU.
The result for B6 reads 0.000755 KA relative to UGCAUGU.
For B7, the binding signal was 0.0128 KA relative to UGCAUGU.
For the molecule B8, the binding signal is 0.0321 KA relative to UGCAUGU.
The value for B9 was 0.019 KA relative to UGCAUGU; that for B10 was 0.0124 KA relative to UGCAUGU; that for B11 was 0.0124 KA relative to UGCAUGU.
For B12, the binding signal is 0.0355 KA relative to UGCAUGU.
As for B13, the binding signal was 0.0951 KA relative to UGCAUGU.
The result for B14 reads 0.0104 KA relative to UGCAUGU; that for B15, 0.0142 KA relative to UGCAUGU; that for B16, 0.0369 KA relative to UGCAUGU.
The result for B17 reads 0.0167 KA relative to UGCAUGU.
As to B18, the binding signal is 0.00974 KA relative to UGCAUGU.
The result for B19 reads 0.0118 KA relative to UGCAUGU; that for B20, 0.0143 KA relative to UGCAUGU; that for B21, 0.0175 KA relative to UGCAUGU.
The result for B22 reads 0.0132 KA relative to UGCAUGU; that for B23, 0.002 KA relative to UGCAUGU; that for B24, 0.00752 KA relative to UGCAUGU.
The value for B25 was 0.00595 KA relative to UGCAUGU; that for B26 was 0.00166 KA relative to UGCAUGU; that for B27 was 0.0107 KA relative to UGCAUGU.
With B28, the binding signal is 0.0127 KA relative to UGCAUGU.
The result for B29 reads 0.00894 KA relative to UGCAUGU; that for B30, 0.0471 KA relative to UGCAUGU; that for B31, 0.0323 KA relative to UGCAUGU.
As for B32, the binding signal is 0.0109 KA relative to UGCAUGU.
Turning to B33, the binding signal was 0.0206 KA relative to UGCAUGU.
The value for B34 was 0.0596 KA relative to UGCAUGU.
The result for B35 reads 0.0125 KA relative to UGCAUGU; that for B36, 0.0563 KA relative to UGCAUGU.
As to B37, the binding signal was 0.0141 KA relative to UGCAUGU.
The result for B38 reads 0.0122 KA relative to UGCAUGU; that for B39, 0.0293 KA relative to UGCAUGU.
